Test results: PubChem BioAssay AID1159580 (chemical genetic matrix, 2015)
Values joined by “and” are separate entries in the source; they are usually repeats but may differ in a detail not shown here. Equal values may be shown once. Among all 5,500 compounds or so, about 2,000 (36%) were called active. Roughly 18% stayed inconclusive and do not appear here. Cut-off read from the data, not from the text of the source: active = normalized growth mostly below about 0.91 (no sharp cut-off); inconclusive = no clear call, values can overlap the other calls; inactive = mostly above about 0.92. The list shows a part of the results.

Experiment: chemical genetic growth profiling, strain panel (AID 1159580);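 note: tested at 20 µM; growth read once vehicle control cultures reached saturation at 30 °C; 1 = growth at the plate median or of vehicle wells; lower values mean less growth of the strain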
Conditions: growth OD

Measured: normalized growth

CCN(CC)CCCC(C)Nc1ccnc2cc(Cl)ccc12 (stereo not drawn)
inactive: S. cerevisiae deletion strains, locus YJR075W, strain HOC1, hits give low values 1.03 and 1.01 | S. cerevisiae deletion strains, locus YKL009W, strain mrt4, hits give low values 1.03 | S. cerevisiae deletion strains, locus YKL068W, hits give low values 1.01 | S. cerevisiae deletion strains, locus YKL085W, strain MDH1 (second series), hits give low values 0.998 | S. cerevisiae deletion strains, locus YKL085W, strain MDH1, hits give low values 0.998 | S. cerevisiae deletion strains, locus YKL160W, strain elf1, hits give low values 1.03 | S. cerevisiae deletion strains, locus YKR001C, strain vps1, hits give low values 1.01 | S. cerevisiae deletion strains, locus YKR026C, strain gcn3, hits give low values 1.03 | S. cerevisiae deletion strains, locus YKR091W, strain srl3, hits give low values 1.02 | S. cerevisiae deletion strains, locus YLL001W, strain dnm1, hits give low values 1.02 | S. cerevisiae deletion strains, locus YLL026W, hits give low values 1.01 | S. cerevisiae deletion strains, locus YLL041C, strain sdh2, hits give low values 1.02 | S. cerevisiae deletion strains, locus YLR027C, strain aat2, hits give low values 1.01 | S. cerevisiae deletion strains, locus YLR039C, strain RIC1, hits give low values 1.04 | S. cerevisiae deletion strains, locus YLR058C, strain SHM2, hits give low values 1.03 | S. cerevisiae deletion strains, locus YLR102C, strain apc9, hits give low values 1 | S. cerevisiae deletion strains, locus YLR113W, strain HOG1, hits give low values 0.947 | S. cerevisiae deletion strains, locus YLR221C, strain rsa3, hits give low values 1.03 | S. cerevisiae deletion strains, locus YLR258W, strain gsy2, hits give low values 1.01 | S. cerevisiae deletion strains, locus YLR262C, strain YPT6 (second series), hits give low values 1.01 | S. cerevisiae deletion strains, locus YLR262C, strain YPT6, hits give low values 1.01 | S. cerevisiae deletion strains, locus YLR268W, strain sec22, hits give low values 0.998 | S. cerevisiae deletion strains, locus YLR320W, strain mms22, hits give low values 1.01 | S. cerevisiae deletion strains, locus YLR330W, strain CHS5, hits give low values 1.02 | S. cerevisiae deletion strains, locus YLR342W, strain FKS1 (second series), hits give low values 1.03 | S. cerevisiae deletion strains, locus YLR342W, strain FKS1, hits give low values 1.03 | S. cerevisiae deletion strains, locus YLR357W, strain rsc2, hits give low values 1.05 | S. cerevisiae deletion strains, locus YLR370C, strain arc18, hits give low values 1.02 | S. cerevisiae deletion strains, locus YLR371W, strain rom2, hits give low values 1.02 | S. cerevisiae deletion strains, locus YLR384C, strain iki3, hits give low values 1.03 | S. cerevisiae deletion strains, locus YLR418C, strain cdc73, hits give low values 1.07 | S. cerevisiae deletion strains, locus YML016C, strain PPZ1, hits give low values 1.01 | S. cerevisiae deletion strains, locus YML032C, strain rad52, hits give low values 0.996 | S. cerevisiae deletion strains, locus YML120C, strain ndi1, hits give low values 1.01 | S. cerevisiae deletion strains, locus YML124C, strain tub3, hits give low values 1 | S. cerevisiae deletion strains, locus YMR058W, strain fet3, hits give low values 1 | S. cerevisiae deletion strains, locus YMR078C, strain ctf18, hits give low values 1.02 | S. cerevisiae deletion strains, locus YMR125W, strain sto1, hits give low values 1.03 | S. cerevisiae deletion strains, locus YMR129W, hits give low values 1.02 | S. cerevisiae deletion strains, locus YMR205C, strain PFK2, hits give low values 1.04 | S. cerevisiae deletion strains, locus YMR223W, strain ubp8, hits give low values 1.03 | S. cerevisiae deletion strains, locus YMR231W, strain pep5, hits give low values 1.02 | S. cerevisiae deletion strains, locus YMR307W, strain GAS1, hits give low values 1.04 | S. cerevisiae deletion strains, locus YNL067W, strain RPL9B, hits give low values 1.03 | S. cerevisiae deletion strains, locus YNL071W, strain lat1, hits give low values 1 | S. cerevisiae deletion strains, locus YNL128W, strain TEP1, hits give low values 1.04 | S. cerevisiae deletion strains, locus YNL153C, strain GIM3, hits give low values 1.04 | S. cerevisiae deletion strains, locus YNL175C, strain NOP13, hits give low values 1.01 | S. cerevisiae deletion strains, locus YNL183C, strain NPR1, hits give low values 0.918 | S. cerevisiae deletion strains, locus YNL197C, strain WHI3, hits give low values 0.99 | S. cerevisiae deletion strains, locus YNL209W, strain ssb2, hits give low values 1.01 | S. cerevisiae deletion strains, locus YNL224C, strain SQS1, hits give low values 1 | S. cerevisiae deletion strains, locus YNL233W, strain BNI4, hits give low values 1.03 | S. cerevisiae deletion strains, locus YNL248C, strain rpa49, hits give low values 1.04 | S. cerevisiae deletion strains, locus YNL250W, strain rad50, hits give low values 1.02 | S. cerevisiae deletion strains, locus YNL271C, strain bni1, hits give low values 1.01 | S. cerevisiae deletion strains, locus YNL298W, strain CLA4, hits give low values 1.01 | S. cerevisiae deletion strains, locus YNL307C, strain MCK1, hits give low values 1.02 | S. cerevisiae deletion strains, locus YNL322C, strain KRE1 (second series), hits give low values 1.05 | S. cerevisiae deletion strains, locus YNR049C, strain mso1, hits give low values 1.02 | S. cerevisiae deletion strains, locus YNR052C, strain pop2, hits give low values 1.01 | S. cerevisiae deletion strains, locus YOL006C, strain TOP1, hits give low values 1.14 | S. cerevisiae deletion strains, locus YOL012C, strain htz1 2.16 | S. cerevisiae deletion strains, locus YOL147C, strain pex11, hits give low values 1 | S. cerevisiae deletion strains, locus YOR001W, strain rrp6, hits give low values 1.03 | S. cerevisiae deletion strains, locus YOR061W, strain CKA2, hits give low values 1.01 | S. cerevisiae deletion strains, locus YOR069W, strain VPS5, hits give low values 1.01 | S. cerevisiae deletion strains, locus YOR070C, strain gyp1, hits give low values 1.02 | S. cerevisiae deletion strains, locus YOR080W, strain dia2, hits give low values 1.06 | S. cerevisiae deletion strains, locus YOR083W, strain WHI5 (second series), hits give low values 0.986 | S. cerevisiae deletion strains, locus YOR083W, strain WHI5, hits give low values 1.02 | S. cerevisiae deletion strains, locus YOR106W, strain vam3, hits give low values 1.03 | S. cerevisiae deletion strains, locus YOR136W, strain idh2, hits give low values 1.01 | S. cerevisiae deletion strains, locus YOR144C, strain elg1, hits give low values 0.993 | S. cerevisiae deletion strains, locus YOR184W, strain ser1, hits give low values 1.03 | S. cerevisiae deletion strains, locus YOR231W, strain MKK1, hits give low values 0.953 | S. cerevisiae deletion strains, locus YOR265W, strain rbl2, hits give low values 1.02 | S. cerevisiae deletion strains, locus YOR270C, strain vph1, hits give low values 1.01 | S. cerevisiae deletion strains, locus YOR290C, strain snf2, hits give low values 1.01 | S. cerevisiae deletion strains, locus YOR316C, strain cot1, hits give low values 1.01 | S. cerevisiae deletion strains, locus YPL051W, strain arl3, hits give low values 1.02 | S. cerevisiae deletion strains, locus YPL055C, strain LGE1, hits give low values 1.03 and 1.01 | S. cerevisiae deletion strains, locus YPL078C, strain atp4, hits give low values 1.02 | S. cerevisiae deletion strains, locus YPL106C, strain sse1, hits give low values 1.05 | S. cerevisiae deletion strains, locus YPL240C, strain hsp82, hits give low values 1.02 | S. cerevisiae deletion strains, locus YPL241C, strain CIN2, hits give low values 1.01 | S. cerevisiae deletion strains, locus YPL256C, strain CLN2, hits give low values 0.945 | S. cerevisiae deletion strains, locus YPR119W, strain clb2, hits give low values 1.01 | S. cerevisiae deletion strains, locus YPR141C, strain kar3, hits give low values 1.01 | S. cerevisiae deletion strains, locus YPR163C, strain tif3, hits give low values 0.999 | S. cerevisiae deletion strains, locus YPR167C, strain met16, hits give low values 1.01 | S. cerevisiae deletion strains, strain wtn01, hits give low values 1.03 | S. cerevisiae strains, strain wild type, hits give low values 1.01
